This is a sample that favours compounds with a hit; in the whole collection about 4% have one here.
CSC inhib: blocks cancer stem cells. inhibition, % at 7.5 µM. cancer stem cell-like cells viability, luminescence. hit rate 1.1% among 300,000; in the data active means inhibition above about 75%; tested in HMLE shEcad cells
Gli-Sufu antag: Gli-Sufu pathway antagonism; Sufu-KO-LIGHT fibroblasts, Gli luciferase reporter luminescence; inhibition, % at 5 µM; hit rate 0.74% among 340,000; AID 588413;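 active means inhibition above about 55%, limit read from the data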
PAX8 reporter: lowers PAX8-driven luciferase in RMG-I cells; RMG-I TPO-luciferase reporter, SteadyGlo, 24 h; inhibition, % at 12.6 µM; hit rate 1.2% among 360,000;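 active means mean replicate inhibition at least 60% with every replicate also reaching 60%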;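 further: luciferase light reporting Pax8 driven TPO promoter activity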
Shn3 3UTR inh: inhibitors of Schnurri-3 3'UTR reporter in osteoblasts; Clone20 osteoblast Shn3 3'UTR firefly luciferase, 24 h; inhibition, % at 12.5 µM; hit rate 0.52% among 360,000; AID 588674;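 active means mean inhibition of at least 75% with every replicate also reaching 75%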
Mdm2-MdmX inh: disrupts the human Mdm2-MdmX interaction | AID 485346 | O15151+Q00987 | inhibition, % at 8 µM | SaOS-2 split-luciferase Mdm2/MdmX complementation, luminescence | hit rate 3% among 330,000;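 active means inhibition of at least 50% at 8 µM in the primary screen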
Target sequence (O15151 whole entry, looked up): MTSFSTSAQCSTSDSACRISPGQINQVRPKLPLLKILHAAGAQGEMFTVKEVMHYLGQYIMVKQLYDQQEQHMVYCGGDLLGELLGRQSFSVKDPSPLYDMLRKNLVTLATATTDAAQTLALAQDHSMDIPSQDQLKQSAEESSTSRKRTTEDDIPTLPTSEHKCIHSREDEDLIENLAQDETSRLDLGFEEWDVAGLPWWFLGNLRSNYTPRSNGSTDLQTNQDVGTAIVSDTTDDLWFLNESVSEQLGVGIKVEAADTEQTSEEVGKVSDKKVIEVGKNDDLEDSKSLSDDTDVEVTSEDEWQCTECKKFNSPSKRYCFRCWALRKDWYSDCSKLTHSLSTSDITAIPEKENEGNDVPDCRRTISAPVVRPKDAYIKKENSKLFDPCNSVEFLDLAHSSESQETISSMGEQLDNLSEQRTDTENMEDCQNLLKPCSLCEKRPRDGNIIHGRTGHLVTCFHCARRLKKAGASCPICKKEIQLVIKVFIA
Target sequence (Q00987 whole entry, looked up): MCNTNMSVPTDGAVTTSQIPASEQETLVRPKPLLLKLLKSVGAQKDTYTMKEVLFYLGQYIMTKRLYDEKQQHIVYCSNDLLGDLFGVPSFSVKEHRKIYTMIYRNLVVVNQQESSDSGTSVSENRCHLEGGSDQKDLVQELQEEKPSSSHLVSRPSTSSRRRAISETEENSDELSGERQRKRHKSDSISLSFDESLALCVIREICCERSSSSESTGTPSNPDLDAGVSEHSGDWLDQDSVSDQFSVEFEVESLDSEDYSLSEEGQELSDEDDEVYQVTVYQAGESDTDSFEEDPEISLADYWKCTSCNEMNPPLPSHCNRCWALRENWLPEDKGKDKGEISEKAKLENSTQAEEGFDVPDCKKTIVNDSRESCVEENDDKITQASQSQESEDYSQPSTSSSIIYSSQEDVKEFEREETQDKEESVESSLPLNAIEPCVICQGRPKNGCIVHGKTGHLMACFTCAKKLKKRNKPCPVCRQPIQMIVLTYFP
Beta apoptosis: blocks beta cell apoptosis; INS-1E cytokine-induced death, ATP luminescence, 48 h; percent of positive-control rescue, neutral wells zero; protection from apoptosis, % (concentration not given with the values); hit rate 0.8% among 300,000; AID 435005;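 active means Every replicate reaches about 75%, or at least half do and their mean reaches it too, limit read from the data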;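 further: higher means more ATP so stronger rescue from cytokine killing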
A number is an active result; 0 = inactive; ? = inconclusive; - = no result shown.

SMILES | CSC inhib | Gli-Sufu antag | PAX8 reporter | Shn3 3UTR inh | Mdm2-MdmX inh | Beta apoptosis
COc1ccc2c3c(n(C)c2c1)[C@@H](CO)N(C(=O)C1CCOCC1)CC31CCN(C(=O)C2CC2)CC1 | - | - | 0 | - | - | -
CCC(=O)N[C@H]1C=C[C@H](CC(=O)NCCN2CCCCC2)O[C@H]1CO | - | - | 0 | - | - | -
COc1ccc(C[C@@H]2CCc3cnnn3COC[C@H](CC(C)C)NC2=O)cc1 | - | - | 0 | - | - | -
CCCNC(=O)N[C@@H]1C=C[C@H](CC(=O)NCCc2ccccc2)O[C@@H]1CO | - | - | 0 | - | - | -
C[C@@H]1CN([C@@H](C)CO)C(=O)Cc2cc(NC(=O)Nc3ccc4c(c3)OCO4)ccc2O[C@H]1CN(C)CC1CCCCC1 | - | - | 83 | - | - | -
CC(C)CN(C(=O)COC(=O)C12CC3CC(CC(O)(C3)C1)C2)c1c(N)n(Cc2ccccc2)c(=O)[nH]c1=O | - | - | 0 | 0 | - | -
N#Cc1c(N)n(CCCN2CCOCC2)c2nc3ccccc3nc12 | 0 | 0 | 0 | 0 | 0 | 0
Cc1ccc2nc(C)c(CN3CCN(c4ccc([N+](=O)[O-])cc4Cl)CC3)n2c1 | 0 | - | 0 | 0 | 0 | 104.2
COc1ccc2c3c([nH]c2c1)[C@@H](CO)N(C(=O)NC(C)C)CC31CCN(Cc2ccc(F)cc2)CC1 | - | - | 0 | - | - | -
Cc1ccc(C)c2c(SC(C)C(=O)NCc3ccco3)nc(-c3ccccc3)nc12 (stereo not given) | 0 | 0 | - | 0 | 0 | 0
O=C(c1cc2nc(C3CC3)cc(C(F)(F)F)n2n1)N1CCCC1 | 0 | 0 | - | 0 | 0 | 0
O=S(=O)(Nc1ccc(-c2nnc(SCc3ccc(Cl)cc3)o2)cc1)c1ccccc1 | 92 | 0 | 0 | 0 | 0 | 0
COc1cccc(C(=O)NN2c3ccccc3CCc3ccccc32)c1 | 0 | 0 | 67 | 0 | - | 0
COc1ccccc1C#Cc1ccc2c(c1)O[C@H](CN(C)Cc1cccnc1)[C@H](C)CN([C@H](C)CO)S2(=O)=O | - | - | 90.2 | - | - | -
COc1cc(C=NO)nc(-c2ccccn2)c1 | - | 87 | - | 93 | - | -
C[C@@H]1CCCCO[C@H](CN(C)Cc2ccc(C(F)(F)F)cc2)[C@H](C)CN([C@H](C)CO)C(=O)c2cc(NC(=O)c3ccccc3)ccc2O1 | - | - | 99 | - | - | -
CCCc1cc2c(=O)c(-c3ccc4c(c3)OCCO4)coc2cc1OC(=O)c1ccco1 | 88.7 | 0 | - | 0 | 0 | 0
CCCNC(=O)C[C@H]1CC[C@H]2[C@@H](COc3ccc(NC(=O)COC)cc3C(=O)N2C)O1 | - | - | 0 | - | - | -
O=S(=O)(Nc1ccc(N=Nc2ccccc2)cc1)c1ccccc1 | - | 0 | - | 0 | 0 | 0
S=C(Nc1ccc(Nc2ccccc2)cc1)Nc1ccccn1 | 0 | 0 | 0 | 0 | 0 | 86.2
C[C@@H]1CCCCO[C@H](CN(C)Cc2ccc(C(F)(F)F)cc2)[C@H](C)CN([C@H](C)CO)C(=O)c2cc(NC(=O)Nc3ccc4c(c3)OCO4)ccc2O1 | - | - | 67.1 | - | - | -
COc1ccccc1NC(=S)N1CCC(c2nc3cc(C)c(C)cc3[nH]2)CC1 | 0 | 0 | - | 0 | 0 | 0
CC(=O)N1[C@@H](CO)[C@@H](c2ccccc2)C12CN(S(=O)(=O)c1ccccc1)C2 | - | - | 0 | - | - | -
CCOc1cc(NC(=O)C2CC2)c(OCC)cc1NC(=O)c1ccccc1OCC | 0 | 0 | 0 | 0 | 0 | 0
COc1ccc(N2Cc3ccc(C(=O)N/N=C\c4ccc(O)cc4O)cc3C2)cc1 | 91.2 | - | - | - | 0 | 0
SMILES | CSC inhib | Gli-Sufu antag | PAX8 reporter | Shn3 3UTR inh | Mdm2-MdmX inh | Beta apoptosis
Cc1ccc(-c2ccc3c(c2)O[C@@H](CN(C)C(=O)Nc2ccccc2)[C@@H](C)CN([C@H](C)CO)S3(=O)=O)cc1 | - | - | 68 | - | - | -
COc1ccc(-n2cc(-c3ccc(Br)cc3)[nH]c2=S)cc1 | 0 | 0 | 0 | 0 | 0 | 0
C[C@@H]1CN([C@@H](C)CO)C(=O)c2cccc(NC(=O)c3ccncc3)c2O[C@@H]1CN(C)S(C)(=O)=O | - | - | 0 | - | - | -
Cc1noc(C)c1S(=O)(=O)Nc1ccc2c(c1)C(=O)N([C@@H](C)CO)C[C@@H](C)[C@@H](CN(C)Cc1ccc3c(c1)OCO3)OCCCC[C@@H](C)O2 | - | - | 0 | - | - | -
CC1CN(c2ncc(/C=N/NC(=O)c3ccccc3O)s2)CC(C)O1 (stereo not given) | 0 | 0 | 0 | 0 | 0 | 0
O=S(=O)(c1ccc(F)c(F)c1F)N1CCN(c2ncnc3sccc23)CC1 | 0 | 0 | 0 | ? | 0 | 87
COC(=O)COc1ccc(/C=N/NC(=O)CN(c2ccccc2OC)S(=O)(=O)c2ccccc2)cc1 | 0 | 0 | 69 | 0 | 0 | 0
Nc1nc(Cl)nc2c1ncn2[C@@H]1O[C@H](CO)[C@@H](O)[C@H]1O | 0 | 0 | 70 | 0 | 0 | 0
C[C@@H]1CN([C@@H](C)CO)C(=O)c2cc(NC(=O)Nc3cccc4ccccc34)ccc2O[C@@H]1CN(C)Cc1ccc(C(=O)O)cc1 | - | - | 0 | - | - | -
O=C(/C=C\c1ccc(-c2ccccc2)o1)c1ccccc1 | 0 | 0 | 0 | 0 | 0 | 0
O=S(=O)(c1ccc2nc(N3CCN(c4ccccc4F)CC3)ccc2c1)N1CCCCC1 | 0 | 0 | 0 | 0 | 0 | 0
O=C(C[C@@H]1C=C[C@@H](NC(=O)NC2CCCCC2)[C@H](CO)O1)NCc1ccccc1 | - | - | 0 | - | - | -
CCCCN1/C(=C/c2cccc[n+]2C)Sc2cc(NC(C)=O)ccc21 | 0 | 0 | 0 | 0 | 0 | 0
Cc1ccc(C(=O)/C=C/c2ccc(-c3ccc(C)cc3)o2)cc1 | 0 | 0 | 0 | 92 | 0 | 0
COC/C=C/C1=CC2=CC(=O)C(C)(OC(=O)c3cnc4ccccc4n3)C(=O)C2=CN1c1ccccc1 (stereo not given) | 0 | 0 | 67 | - | 0 | 0
Cc1nn2c(N3CCOCC3)cc(C(C)(C)C)nc2c1-c1ccccc1 | 0 | 0 | 0 | 0 | 0 | 0
COc1ccc(-n2ncc3c(=O)n(CC(=O)Nc4ccc5c(c4)OCCO5)cnc32)cc1 | - | 0 | 0 | 0 | 0 | 0
CNC[C@@H]1Oc2cc(C#CC3CCCCC3)ccc2S(=O)(=O)N([C@@H](C)CO)C[C@@H]1C | - | - | 91.8 | - | - | -
COc1ccc(Cl)cc1NC(=O)CN(C)C1CCCCC1 | 0 | 0 | 0 | 0 | 0 | 0
O=C(O)C(c1ccccc1)N1C(=O)/C(=C/c2cccs2)SC1=S (stereo not given) | 0 | 0 | 0 | 0 | 0 | 0
COc1ccc(NC(C)=O)cc1NS(=O)(=O)c1ccc2c(c1)OCCO2 | 0 | 0 | 0 | 0 | 0 | 0
COc1cccc(-c2ccc3c(c2)[C@@H]2[C@@H](CCN2S(=O)(=O)c2ccccc2C)[C@H](CO)N3C)c1 | - | - | 82 | - | - | -
